# Reference: PubChem BioAssay
# Tests used:
# [1] = tested on: Human papillomavirus type 1a protein E7 (residues 44-93); assay: HPV1a E7 fragment binders on microarrays, primary screen, biochemical, small-molecule microarray, residues 44-93, 635 nm fluorescence (AID 1108); details: small-molecule microarray binding, fluorescence 635 nm; higher = more signal;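 note: E7 fragment applied at 1 µg/mL in TBST for 1 h at 4 C; score combines spot fluorescence with its signal to noise ratio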
# [2] = modulators of HCV replicon luciferase signal, primary screen, HCV replication inhibitor project, Huh7 cells, luciferase reporter (AID 1109); details: 48 h, higher = more signal;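 note: huh7 hepatoma cells harbouring a luciferase neomycin HCV replicon reporter; luciferase luminescence as measure of HCV replicon replication; test concentration not given here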
# [3] = biological target: Left-right determination factor 2 (Homo sapiens) (UniProt O00292); assay: LEFTY2 binders on small-molecule microarrays, primary screen, biochemical, small-molecule microarray, 635 nm fluorescence scan (AID 1110); details: LEFTY2 binding, higher = more signal
# Sequence of Left-right determination factor 2 (Homo sapiens) (O00292 whole entry, looked up): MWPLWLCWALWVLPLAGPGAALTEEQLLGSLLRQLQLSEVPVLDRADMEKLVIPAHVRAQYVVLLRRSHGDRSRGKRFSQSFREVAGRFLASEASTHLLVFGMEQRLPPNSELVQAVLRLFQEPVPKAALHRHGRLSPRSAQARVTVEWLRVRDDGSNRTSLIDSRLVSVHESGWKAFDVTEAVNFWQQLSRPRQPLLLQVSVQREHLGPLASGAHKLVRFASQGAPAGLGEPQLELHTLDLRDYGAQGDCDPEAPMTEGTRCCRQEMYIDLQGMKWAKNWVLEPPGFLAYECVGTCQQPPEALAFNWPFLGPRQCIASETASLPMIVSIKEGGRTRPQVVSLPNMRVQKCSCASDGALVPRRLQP
# [4] = biological target: Calmodulin-1 (Homo sapiens) (UniProt P0DP23); assay: CALM1 binders on microarrays, EGTA buffer, profiling panel, biochemical, small-molecule microarray, Cy5-labelled CALM1 (AID 1111); details: Cy5-CALM1 binding fluorescence, higher = more signal;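 note: labelled calmodulin applied in Tris saline Tween buffer holding calcium plus EGTA and DTT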
# [5] = biological target: Calmodulin-1 (Homo sapiens) (UniProt P0DP23); assay: calcium-bound CALM1 binders on microarrays, profiling panel, artefact control for SMM control-protein annotation, biochemical, small-molecule microarray, Cy5-labelled CALM1, plus calcium (AID 1112); details: Cy5-CALM1 binding fluorescence, higher = more signal;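 note: score merges spot fluorescence with signal to noise from triplicate slides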
# [6] = small-molecule microarray binders of probe aWnt5a, primary screen, biochemical, biotinylated probe, 635/667 nm fluorescence (AID 1113); details: higher = more signal;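 note: score merges 667 nm fluorescence intensity with signal-to-noise per printed feature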
# [7] = small-molecule microarray binders of probe aShh, primary screen, biochemical, biotinylated probe, 635/667 nm fluorescence (AID 1114); details: higher = more signal;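 note: probe is biotin-labelled aShh protein from a stem cell growth factor screen; measures binding of labelled protein to compounds printed on the slide; score merges feature fluorescence at 667 nm with signal-to-noise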
# [8] = small-molecule microarray binders of probe aNog, primary screen, biochemical, biotinylated probe, 635/667 nm fluorescence (AID 1115); details: higher = more signal;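 note: probe is biotinylated aNog protein used at 0.15 µg/mL for 1 h at 4 C; z-score combines 667 nm fluorescence of each spot with its signal to noise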
# [9] = biological target: Torsin-1A-interacting protein 1 (Homo sapiens) (UniProt Q5JTV8); assay: LAP1 binders from COS7 cell lysate, primary screen, small-molecule microarray, 635/667 nm fluorescence (AID 1116); details: COS7-hLAP1 lysate binding, 635 nm fluorescence, higher = more signal
# Sequence of Torsin-1A-interacting protein 1 (Homo sapiens) (Q5JTV8 whole entry, looked up): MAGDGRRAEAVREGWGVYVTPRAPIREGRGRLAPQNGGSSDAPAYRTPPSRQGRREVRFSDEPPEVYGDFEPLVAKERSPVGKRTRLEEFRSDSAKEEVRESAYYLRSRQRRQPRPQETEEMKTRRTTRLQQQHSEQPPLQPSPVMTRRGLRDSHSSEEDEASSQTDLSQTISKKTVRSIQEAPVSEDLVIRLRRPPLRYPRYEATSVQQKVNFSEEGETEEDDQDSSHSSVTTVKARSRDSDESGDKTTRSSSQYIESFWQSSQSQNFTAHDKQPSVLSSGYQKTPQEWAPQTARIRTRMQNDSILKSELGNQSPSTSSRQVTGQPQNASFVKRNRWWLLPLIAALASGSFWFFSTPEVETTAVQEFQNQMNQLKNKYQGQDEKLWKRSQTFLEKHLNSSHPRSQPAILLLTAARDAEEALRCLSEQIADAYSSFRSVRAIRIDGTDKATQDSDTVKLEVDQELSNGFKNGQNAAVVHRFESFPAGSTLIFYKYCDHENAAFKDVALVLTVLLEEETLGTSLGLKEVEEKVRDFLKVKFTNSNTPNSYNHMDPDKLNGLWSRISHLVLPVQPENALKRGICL
# [10] = biological target: Alpha-bungarotoxin (Bungarus multicinctus) (UniProt P60615); assay: alpha-bungarotoxin binders on microarray, profiling panel, artefact control for SMM control protein annotation, biochemical, small-molecule microarray, Alexa647 label, 635/667 nm fluorescence (AID 1117); details: alpha-BTX-A647 binding fluorescence, higher = more signal
# Sequence of Alpha-bungarotoxin (Bungarus multicinctus) (P60615 whole entry, looked up): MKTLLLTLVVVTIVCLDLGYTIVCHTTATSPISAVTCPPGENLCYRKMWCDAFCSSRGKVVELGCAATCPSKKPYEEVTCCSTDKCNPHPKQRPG
Compound,composite z-score [1],z-score [2],composite z-score [3],composite z-score [4],composite z-score [5],composite z-score [6],composite z-score [7],composite z-score [8],composite z-score [9],composite z-score [10]
Cc1ccc(F)cc1S(=O)(=O)N[C@@H]1CCN(Cc2ccc(Br)cc2)C1,-1.51,-1.5,0.681,-1.03,-0.806,-0.126,-0.214,-0.252,0.418,0.322
COC(=O)C1=CC(CCCO)=CC(c2cccs2)N(C)C=C1C(=O)OC (stereo not given),0.0867,-1.31,-0.876,0.127,0.618,-0.0981,-0.165,-0.0879,0.044,0.498
CCOC(=O)C[C@H]1[C@H](OC(=O)c2ccccc2-c2ccccc2)[C@@H](NC(=O)c2ccc3ccccc3c2)c2cc(OCCCO)ccc2N1C(=O)c1ccccc1,0.461,-1.27,0.596,-0.09,-0.332,-0.0981,-0.291,0.0043,0.228,0.789
C=C(/C(=C/C[C@H](OC(=O)c1ccncc1)c1ccc(CO)o1)c1cnc2ccccc2c1)C(C)C,1.38,-2.1,0.957,0.544,-0.0351,0.0474,-0.15,0.181,0.854,0.999
CC(C)c1ccc(NN2C(C(O)c3ccc(F)cc3)C=CC3C(=O)N(c4ccccc4)C(=O)C32)cc1 (stereo not given),1.44,-0.619,0.397,1.24,-0.0298,0.105,0.246,1.75,0.305,1.39
COc1cc2c(cc1O)C(C1CC1)N(Cc1cccc(OC(F)(F)F)c1)CC2 (stereo not given),-1.05,-2.75,-0.116,-1.67,-0.453,-0.062,-0.0793,-0.147,0.108,-0.41
C=CC[C@@]1(C(=O)NCCCOC)N=C(c2ccc(OCCCO)cc2)O[C@@H]1c1ccccc1N=[N+]=[N-],1.44,-1.09,-0.553,0.968,-0.105,-0.0519,0.0639,0.291,0.905,0.767
C=CC[C@H](OC(=O)Nc1ccc(SC)cc1)c1ccc(O)c2ccccc12,1.4,-4.92,0.679,1.28,0.411,-0.0819,0.23,-0.134,0.986,1.78
CC(C)C(CO)N1C(=O)[C@@H]2C3C(=O)OCCC/C=C\[C@H]3OC23C=CCN(Cn2nnc4ccccc42)C(=O)[C@@H]13 (stereo not given in full),1.32,0.236,-0.874,-0.42,0.0878,-0.202,-0.229,0.407,1.92,-1.15
C[C@@H]1NC(=O)[C@@H](Cc2ccccc2)NC(=O)[C@@]23C(=O)N[C@@H](Cc4ccccc4)C2[C@H](C)[C@@]2(C)O[C@H]2C3/C=C/C/C=C\CNC1=O (stereo not given in full),0.739,-0.857,-0.22,-0.744,-1.16,-0.222,-0.0471,-0.281,-0.0991,-0.537
CC1CC/C=C\[C@H]2OC34C=CCN(Cc5ccccc5)C(=O)[C@H]3N(C(CO)C(C)C)C(=O)[C@@H]4C2C(=O)O1 (stereo not given in full),-0.376,-0.386,-0.369,-0.862,-0.528,-0.176,-0.0709,-0.12,0.344,-0.677
CC1CC/C=C\[C@H]2OC34C=CCN(c5ccc(Cl)cc5)C(=O)[C@H]3N(C(C)CO)C(=O)[C@]4(C)C2C(=O)O1 (stereo not given in full),-0.815,-1.16,-0.707,0.253,-0.141,-0.124,-0.289,-0.0133,0.0045,-0.664
CCCNC(=O)[C@@]1(Sc2ccc(C)cc2)CC(=O)N(C2Cc3ccccc3C2)[C@@H]1c1ccc(CO)cc1I,1.08,-1.65,0.698,0.183,0.497,0.0932,-0.221,1.17,0.604,0.161
NC(=O)[C@H]1[C@@H]2C(=O)O[C@@H](c3ccccc3)[C@@H](c3ccccc3)N2[C@@H](c2ccc(OCCO)cc2)[C@]12C(=O)Nc1ccc(C#CCCO)cc12,0.333,-1.39,-0.128,0.947,0.382,0.055,-0.253,-0.387,0.757,1.59
CCCC#C[Si](O[C@H](CC)c1cn([C@H](C)c2ccccc2)nn1)(C(C)C)C(C)C,0.691,-0.133,0.3,-0.155,-0.157,-0.124,0.275,0.341,1.54,0.709
C=CCN1Cc2ccccc2[C@@H]2OC(c3ccc(OCCCO)cc3)=N[C@]2(CC=C)C1=O,0.139,-1.43,0.718,0.698,-0.0856,0.128,0.0469,0.634,2.02,2.04
CCCCCN1CC=CC23O[C@@H]4/C=C\CCC(C)OC(=O)C4[C@H]2C(=O)N(C(CO)C(C)C)[C@@H]3C1=O (stereo not given in full),-0.333,-1.64,-0.214,-0.983,-0.876,-0.172,-0.469,-0.463,0.163,0.0325
C#CCN([C@@H](Cc1ccccc1)C(=O)OC)[C@@H](/C=C/C1CC1)[C@H](O)Cc1ccccc1,-0.447,-3.13,0.0156,-0.979,-1.54,-0.217,-0.0553,-0.352,0.483,0.0673

Compound,composite z-score [1],z-score [2],composite z-score [3],composite z-score [4],composite z-score [5],composite z-score [6],composite z-score [7],composite z-score [8],composite z-score [9],composite z-score [10]
COc1ccc(C(=O)Nc2ccc(CN3C(=O)[C@]4(O[C@H](CC(=O)N5Cc6ccccc6C[C@H]5CO)[C@@H]([Si](C)(C)c5ccc(OC)cc5)[C@@H]4C)c4ccccc43)cc2)cc1,1.33,-3.58,0.575,0.301,-0.376,-0.128,-0.232,-0.31,0.795,1.31
[N-]=[N+]=Nc1ccccc1C[C@]1(C(=O)NCCN2CCOCC2)COC(c2ccc(OCCCO)cc2)=N1,1.4,-1.92,0.795,0.76,-0.553,-0.349,-0.221,0.624,0.101,0.536
NCCCCCCNC(=O)[C@@H]1C[C@@H]2C(=O)N[C@@H](CCCCN)C(=O)N2[C@@H]1c1ccc(O)cc1,1.31,-0.31,0.642,-0.301,0.0301,-0.172,0.12,-0.0087,1.66,-1.03
CC(CO)N1C(=O)[C@]2(C)C3C(=O)OCCC/C=C\[C@H]3OC23C=CCN(c2ccc(Cl)cc2)C(=O)[C@@H]13 (stereo not given in full),-0.886,0.636,-0.945,-0.275,0.079,-0.0573,-0.243,-0.318,-0.549,-0.358
CCOC(=O)C1=CC[C@@H](c2ccccc2)N(S(=O)(=O)c2ccc(C)cc2)[C@H]1c1ccccc1,1.1,-0.667,0.0056,0.578,0.626,0.0037,-0.138,-0.0496,0.46,0.995
CCOC(=O)C1=C[C@@H](c2ccccc2)N(S(=O)(=O)c2ccc(C)cc2)[C@H]1c1ccc(OC)cc1,0.796,-1.92,0.976,1.6,0.736,0.661,0.926,1.25,0.118,1.24
COC(=O)[C@@]1(Cc2ccc(OC)cc2)[C@H]2c3cc(C(=O)N(C)C)n(Cc4ccc(OC(F)(F)F)cc4)c3C[C@H]2CN1C(=O)c1ccccc1,0.38,-3.63,-0.0954,0.417,0.267,-0.0807,0.337,0.196,1.58,-0.114
CC1CC/C=C\[C@H]2OC34C=CCN(c5ccc6ccccc6c5)C(=O)[C@H]3N(CCCO)C(=O)[C@@H]4C2C(=O)O1 (stereo not given in full),-0.499,0.197,-1.85,-0.568,-0.028,-0.287,-0.291,-0.285,-0.406,-0.905
CC[C@@H]1O[Si](C(C)C)(C(C)C)c2c1cc(-c1cc(C)c(OC)c(C)c1)nc2-c1ccc(Oc2ccccc2)cc1,-0.871,-0.748,-0.389,-0.162,0.0543,-0.117,-0.299,-0.103,-0.386,0.0748
COc1cc2c(cc1O)C(C1CC1)N(C)CC2 (stereo not given),-1.01,-0.817,-0.893,-1.01,-0.193,-0.0101,-0.24,-0.139,-0.431,-1.72
Cc1ccc(N2C(=O)c3ccccc3[C@@H](C(=O)NCCCN(C)C)[C@@H]2c2ccc(CO)cc2)nc1,-0.48,0.234,-0.14,-0.571,-0.382,-0.22,-0.452,-0.577,1.29,0.14
CC1CC/C=C\[C@H]2OC34C=CCN(C(C)C)C(=O)[C@H]3N(CCO)C(=O)[C@@H]4C2C(=O)O1 (stereo not given in full),-0.21,-0.566,-1.6,-0.377,0.0947,-0.202,0.0062,-0.0926,-0.241,-1.22
C=CCNC(=O)[C@@H]1[C@H]2C(=O)O[C@H](c3ccccc3)[C@H](c3ccccc3)N2[C@H](c2ccc(O)cc2)[C@@]12C(=O)N(C(=O)OCCOC)c1ccc(C#CC3=CCCCC3)cc12,1.36,-2.14,0.588,0.544,-0.0251,-0.0685,-0.0769,0.185,0.319,0.662
CCC1=C2CN(Cc3ccccc3)[C@@H](C(=O)Cc3ccccc3)C2C=CCC1 (stereo not given in full),1.4,-0.618,0.133,-0.0133,-0.429,-0.124,-0.211,-0.185,0.0878,0.0601
CCCC=C(CCC)[C@@H](NS(=O)(=O)c1ccc(C(F)(F)F)cc1)c1ccccc1,0.608,-0.0015,-0.318,0.641,0.951,0.0853,-0.106,0.711,-0.127,0.261
Cc1ccc(S[C@]2(C(=O)NCC(F)(F)F)CC(=O)N(Cc3cc(C(F)(F)F)cc(C(F)(F)F)c3)[C@@H]2c2ccc(CO)cc2I)cc1,-0.886,-0.964,-0.868,-0.364,0.0808,-0.231,-0.0035,-0.426,-0.152,-0.379
C=CCOC(=O)[C@@]1(Cc2ccccc2)C[C@H]2CO[C@H](c3ccc(OC)cc3)N2C1=O,0.206,-0.938,0.283,-0.388,-0.659,-0.0846,-0.0035,-0.118,0.574,0.352
O=C1C2C=CC(C(O)c3cccc(O)c3)N(Nc3ccc([N+](=O)[O-])cc3)C2C(=O)N1c1ccccc1 (stereo not given),0.939,-0.278,0.183,0.0968,0.219,-0.0462,0.0022,-0.163,0.26,1.13
